# Inconclusive results are not listed. Where a call stands in place of a potency, no number is given. The source made the active and inactive calls. Calls come from the whole dose curve; as a rule, active = well fitted inhibition curve with a large enough effect; inconclusive = small, poorly fitted or top-dose-only effect; inactive = flat fitted curve, though single readings scatter.
# Biological target: Ubiquitin carboxyl-terminal hydrolase 1 (Homo sapiens) (UniProt O94782)
# Test: Inhibitors of USP1/UAF1: Pilot qHTS (AID 504865); note: nearly all actives have a fitted effect of over 35% in size
# Conditions: purified USP1/UAF1, Ub-rhodamine cleavage fluorescence; series mostly up to 114 µM
# Source text: Deubiquitinating enzymes (DUBs) are a class of enzymes that can cleave isopeptide bond formed between the C-terminal carboxylate of ubiquitin and a lysine side-chain amino group on the target protein. Among them, ubiquitin specific proteases (USPs) constitute the largest DUB family. Human USPs are emerging as promising targets for pharmacological intervention because of their connection to a number of human diseases, including prostate, colon and breast cancer (1, 2), pediatric acute lymphoblastic leukemia (3), and familial cylindromatosis (4). The advantage of inhibiting USPs lies in the potential specificity of therapeutic intervention that can lead to better efficacy and reduce nonspecific side effects.
# In a collaboration between the University of Delaware and the NIH Chemical Genomics Center, a high-throughput screen assay was developed to screen for USP1/UAF1 inhibitors. This miniaturized assay has a fluorescent read-out and is used to screen the NIH Molecular Libraries Small Molecule Repository (MLSMR) in order to identify a small molecule that inhibits USP1.
# NIH Chemical Genomics Center [NCGC]
# NIH Molecular Libraries Probe Centers Network [MLPCN]
# Assay Submitter (PI): Zhihao Zhuang, University of Delaware
# 1. Priolo, C., et al. (2006) The isopeptidase USP2a protects human prostate cancer from apoptosis. Cancer Res 66, 8625-8632
# 2. Popov, N., et al. (2007) The ubiquitin-specific protease USP28 is required for MYC stability. Nat Cell Biol 9, 765-774
# 3. De Pitta, C., et al. (2005) A leukemia-enriched cDNA microarray platform identifies new transcripts with relevance to the biology of pediatric acute lymphoblastic leukemia. Haematologica 90, 890-898
# 4. Kovalenko, A., et al. (2003) The tumour suppressor CYLD negatively regulates NF-kappaB signalling by deubiquitination. Nature 424, 801-805
# 3 microliters of reagents (buffer in columns 3 and 4 as negative control and 1nM USP1/UAF1 complex in columns 1, 2, and 5-48) are dispensed into Greiner black solid bottom 1536-well assay plates. Compounds are then transferred via Kalypsys pin tool equipped with 1536-pin array (10nl slotted pins, V&P Scientific, San Diego, CA). Following an incubation step of 15 min at room temperature, 1ul of Ub-Rho substrate (150nM final concentration) is added to initiate the reaction. The plates are immediately centrifuged at 1000 rpm for 15 seconds, and subsequently transferred to a ViewLux high-throughput CCD imager (PerkinElmer) wherein kinetic measurements of fluorescence are acquired using 480 nm excitation/540 nm emission filter set (6 reads every 60 seconds, see Table 1). All reagents are diluted in an assay buffer consisting of 50mM HEPES (pH 7.8), 0.5mM EDTA, 0.1 mg/ml BSA, 1mM TCEP, and 0.01% Tween-20.
# Potency is the fitted concentration of half-maximal effect.
# Ubiquitin carboxyl-terminal hydrolase 1 (Homo sapiens), sequence (O94782 whole entry, looked up): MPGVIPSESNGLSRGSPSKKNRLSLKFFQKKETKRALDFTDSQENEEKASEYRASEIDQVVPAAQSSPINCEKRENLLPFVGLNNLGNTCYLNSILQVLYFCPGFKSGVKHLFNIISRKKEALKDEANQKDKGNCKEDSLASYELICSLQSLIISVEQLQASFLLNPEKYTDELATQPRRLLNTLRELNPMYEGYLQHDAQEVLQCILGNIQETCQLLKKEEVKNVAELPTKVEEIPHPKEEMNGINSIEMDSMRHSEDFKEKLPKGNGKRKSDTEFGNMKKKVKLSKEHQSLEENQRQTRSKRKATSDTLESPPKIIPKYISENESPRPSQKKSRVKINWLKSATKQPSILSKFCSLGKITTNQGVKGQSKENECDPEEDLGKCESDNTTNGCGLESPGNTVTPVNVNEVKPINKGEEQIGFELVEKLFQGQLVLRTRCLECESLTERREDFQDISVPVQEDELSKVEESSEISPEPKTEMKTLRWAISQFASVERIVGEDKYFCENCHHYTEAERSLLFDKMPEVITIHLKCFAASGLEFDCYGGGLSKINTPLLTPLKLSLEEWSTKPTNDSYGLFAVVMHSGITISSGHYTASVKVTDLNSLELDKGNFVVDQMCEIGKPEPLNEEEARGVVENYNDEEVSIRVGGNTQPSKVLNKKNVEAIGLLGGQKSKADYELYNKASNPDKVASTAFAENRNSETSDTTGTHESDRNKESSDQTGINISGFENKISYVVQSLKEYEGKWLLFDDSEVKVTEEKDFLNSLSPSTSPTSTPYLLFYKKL
row,SMILES,Potency
1,C/C=C1\C[N@@+]2(C)CC[C@@]34C(=C(C=O)[C@H]1C[C@H]32)Nc1ccccc14,inactive
2,CCNc1nc(Cl)nc(NC(C)C)n1,inactive
3,C[C@H](NC(C)(C)C)C(=O)c1cccc(Cl)c1,inactive
4,COc1c2c(cc3c1OCO3)CC[N+](C)=C2,inactive
5,C=CC1CN2CCC1CC2C(OC(=O)OCC)c1ccnc2ccc(OC)cc12 (stereo not given),inactive
6,CCC[C@@](C)(COC(N)=O)COC(=O)NC(C)C,inactive
7,NCC[C@H](O)C(=O)N[C@H]1C[C@@H](N)[C@@H](O[C@H]2O[C@@H](CN)[C@@H](O)[C@@H](O)[C@@H]2N)[C@@H](O[C@H]2O[C@@H](CO)[C@@H](O)[C@@H]2O)[C@@H]1O,inactive
8,Cc1c(O)c(O)cc2c1CC=C1[C@]3(C)CC[C@]4(C)CC[C@@](C)(C(=O)O)CC4[C@]3(C)CC[C@]12C (stereo not given in full),inactive
9,COc1cc(CNC(=O)CCCC/C=C/C(C)C)ccc1O,inactive
10,CN1[C@@H]2CC(OC(=O)[C@H](CO)c3ccccc3)C[C@@H]1[C@H]1O[C@H]12 (stereo not given in full),inactive
11,C[C@]12CCC3C(CC[C@]4(O)CC(O)CC[C@@]34C=O)[C@]1(O)CCC2C1=CC(=O)OC1 (stereo not given in full),inactive
12,C[N+]1([O-])[C@@H]2CC[C@H]1CC(OC(=O)[C@@H](CO)c1ccccc1)C2 (stereo not given in full),inactive
13,C[C@H]1C(=O)O[C@@H]2CCN3CC=C(COC(=O)[C@@](C)(O)[C@@]1(C)O)[C@H]23,inactive
14,CC(=O)OC1CC(OC(C)=O)[C@]2(C)C(CC(OC(C)=O)[C@]3(C)C2CC[C@@]2(C)C(c4ccoc4)C[C@H]4O[C@]432)C1(C)C (stereo not given in full),inactive
15,C=C(C)[C@H]1[C@H]2OC(=O)[C@@H]1[C@]1(O)C[C@H]3O[C@]34C(=O)O[C@H]2[C@@]14C,inactive
16,C=C1CC[C@H](O)C/C1=C/C=C1\CCC[C@]2(C)[C@H]1CC[C@H]2[C@@H](C)CCCC(C)C,inactive
17,COC(=O)COc1ccc(Cl)cc1Cl,inactive
18,O=[As]O[As]=O (stereo not given),inactive
19,C/C=C/c1ccc2c(c1)OCO2,inactive
20,CC(=O)OC1C[C@H](O[C@@H]2C(O)C[C@H](O[C@@H]3C(O)C[C@@H](OC4CC[C@]5(C)C(CCC6C5CC(O)[C@@]5(C)C(C7=CC(=O)OC7)CC[C@@]65O)C4)OC3C)OC2C)O[C@H](C)[C@H]1O[C@H]1OC(CO)C(O)C(O)C1O (stereo not given in full),inactive

row,SMILES,Potency
1,CC1=NCCc2c1[nH]c1cc(O)ccc21,inactive
2,O=c1cccc2n1CC1CC2CN2CCCCC12 (stereo not given),inactive
3,Clc1ccccc1-c1cncnc1NCCc1cnc[nH]1,inactive
4,N#CC(O[C@@H]1OC(COC2OC(CO)C(O)C(O)[C@@H]2O)C(O)C(O)C1O)c1ccccc1 (stereo not given in full),inactive
5,N#Cc1c(Cl)cccc1Cl,inactive
6,COc1ccc(OC)c([C@H](O)[C@H](C)N)c1,inactive
7,CNC(=O)Oc1ccc2c(c1)[C@@]1(C)CCN(C)[C@@H]1N2C,inactive
8,C=C[C@H]1CN2CCC1C[C@@H]2C(O)c1ccnc2ccccc12 (stereo not given in full),inactive
9,COC1=C[C@H]2C3=C([C@H]2C1=O)[C@H](NC(C)=O)CCc1cc(OC)c(OC)c(OC)c13,inactive
10,CNC1[C@@H](O)C(OC2C(N)C[C@H](N)[C@@H](O[C@@H]3OC(C(C)O)C(O)C(O)C3N)C2O)OC[C@]1(C)O (stereo not given in full),inactive
11,CC[C@@H](CO)NC(=O)[C@H]1C=C2c3cccc4c3c(cn4C)C[C@H]2N(C)C1,35.5 µM (active)
12,COC1CC(OC2CC[C@@]3(C=O)C4CC[C@]5(C)C(C6=CC(=O)OC6)CC[C@@]5(O)C4CC[C@]3(O)C2)OC(C)C1O (stereo not given in full),inactive
13,CC[C@@H]1[C@@H]2C[C@H]3[C@H]4N(C)c5ccccc5[C@@]45C[C@@H]([C@@H]2[C@@H]5O)N3[C@H]1O,inactive
14,C[C@@]12CC[C@H](O)C[C@@H]1CC[C@H]1[C@@H]2C[C@@H](O)[C@]2(C)[C@@H](C3=CC(=O)OC3)CC[C@]12O,inactive
15,c1ccc(N=Nc2ccccc2)cc1,inactive
16,O=c1ccc2cc(O[C@H]3O[C@@H](CO)[C@@H](O)[C@@H](O)[C@@H]3O)c(O)cc2o1,inactive
17,CNC(Cc1c[nH]c2ccccc12)C(=O)O (stereo not given),inactive
18,C=C1C2CCC3[C@@](CC[C@@H]4C(C(=O)O)CC(OC5OC(CO)C(OS(=O)(=O)O)C(OS(=O)(=O)O)C5OC(=O)CC(C)C)C[C@]34C)(C2)C1O (stereo not given in full),inactive
19,CC(C)(C#N)O[C@H]1OC(CO)C(O)C(O)C1O (stereo not given in full),inactive
20,C[C@H]1CC[C@@]2(NC1)O[C@@H]1C[C@H]3[C@@H]4CC[C@@H]5C[C@@H](O)CC[C@@]5(C)[C@@H]4CC[C@]3(C)[C@@H]1[C@@H]2C,inactive

# — PubChem BioAssay (NCATS)
